Measurements taken from PubChem BioAssay AID624255 (Broad Institute, 2012).
About 4,600 (6%) of roughly 77,000 compounds were called active. Roughly 1% stayed inconclusive and do not appear here. What follows is part of a selection rich in actives, with near analogues and random picks from the rest. A number with no mark means an inactive call.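 How the source made its calls: active means mean inhibition above about 93%, with at least 55% of replicates each passing it (limit read from the data, passing the limit was not always enough); inconclusive means only one of those two conditions holds; inactive means neither condition holds.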

experiment: T. cruzi intracellular proliferation inhibitors, primary screen, cell-based, beta-gal Tulahuen parasites, NIH3T3 host, luminescence (AID 624255); settings: T. cruzi beta-gal in NIH3T3, GalScreen luminescence, 90 h; at 8.34 µM; hits give high values

Row | SMILES | inhibition
1 | C[C@@H]1CN([C@H](C)CO)C(=O)c2cc(C3=CCCC3)cnc2O[C@@H]1CN(C)C(=O)Nc1ccc(F)cc1 | 15.9%
2 | C[C@@H]1CN([C@H](C)CO)C(=O)c2cc(NC(=O)Nc3ccc4c(c3)OCO4)ccc2O[C@H]1CN(C)Cc1ccc(-c2ccccc2)cc1 | 70.1%
3 | O=C(Cc1ccccn1)N[C@H]1CC[C@@H](CC(=O)N2CCCCC2)O[C@@H]1CO | -26%
4 | C[C@@H]1CN([C@@H](C)CO)C(=O)c2cccc(NC(=O)c3cnccn3)c2O[C@H]1CN(C)Cc1ccc(-c2ccccc2)cc1 | 98.7%
5 | Cc1ccc(S(=O)(=O)N(C)C[C@H]2OCCCC[C@@H](C)Oc3ccc(NS(C)(=O)=O)cc3C(=O)N([C@H](C)CO)C[C@@H]2C)cc1 | -8.39%
6 | CN(C)C(=O)C[C@@H]1CC[C@H]2[C@@H](COC[C@H](O)CN2C(=O)c2ccncc2)O1 | 24.8%
7 | COc1cccc(S(=O)(=O)N2C[C@@H](O)COC[C@@H]3O[C@H](CC(=O)Nc4ccccc4)CC[C@H]32)c1 | 109% (active)
8 | CN1c2ccc(-c3ccc(F)cc3)cc2[C@@H]2[C@@H](CCN2S(=O)(=O)c2ccc(F)cc2)[C@@H]1CO | 90.2%
9 | C[C@@H]1CN([C@@H](C)CO)C(=O)c2cc(NC(=O)CCCN(C)C)ccc2O[C@@H](C)CCCCO[C@@H]1CN(C)S(=O)(=O)c1ccc(Cl)cc1 | 25.4%
10 | COc1cccc(-c2ccc3c(c2)[C@@H]2[C@@H](CCN2C(=O)CN2CCOCC2)[C@H](CO)N3)c1 | 88.3%
11 | C[C@@H]1CCCCO[C@@H](CN(C)S(=O)(=O)c2ccc(F)cc2)[C@@H](C)CN([C@@H](C)CO)C(=O)c2cc(NC(=O)Nc3ccc4c(c3)OCO4)ccc2O1 | 23.6%
12 | COCC(=O)Nc1ccc2c(c1)[C@@H]1C[C@H](CC(=O)NCc3ccc(Cl)cc3)O[C@H](CO)[C@@H]1O2 | 0.832%
13 | CC(C)C#Cc1ccc([C@@H]2[C@@H](C#N)N(C(=O)C3CC3)[C@@H]2CO)cc1 | 68.6%
14 | O=C(c1cccnc1)N1C[C@H]2[C@@H](c3ccccc31)[C@H](CO)N2C(=O)C1CCCCC1 | 19.5%
15 | C[C@@H]1CCCCO[C@@H](CN(C)Cc2ccc(C(F)(F)F)cc2)[C@@H](C)CN([C@H](C)CO)C(=O)c2cc(NC(=O)Nc3ccccc3)ccc2O1 | 110% (active)
16 | C/C=C/c1ccc([C@H]2[C@@H](CNC(C)C)N(c3nc(CC)cs3)[C@H]2CO)cc1 | 100% (active)
17 | C[C@@H]1CCCCO[C@H](CN(C)Cc2ccccc2)[C@H](C)CN([C@@H](C)CO)C(=O)c2cc(NS(=O)(=O)c3ccccc3)ccc2O1 | 86%
18 | COc1ccc(S(=O)(=O)Nc2ccc3c(c2)C(=O)N([C@@H](C)CO)C[C@H](C)[C@H](CN(C)S(=O)(=O)c2ccc(F)cc2)OCCCC[C@@H](C)O3)cc1 | 94.5%
19 | CCC(=O)N(C)C[C@H]1Oc2cc(-c3ccccc3F)ccc2S(=O)(=O)N([C@H](C)CO)C[C@@H]1C | 81.3%
20 | C[C@H](CO)N1C[C@H](C)[C@H](CN(C)CC2CC2)OCCCC[C@H](C)Oc2ccc(NS(=O)(=O)c3cccs3)cc2C1=O | 38%
21 | COc1ccc(-c2ccc3c(c2)[C@@H]2[C@@H](CCN2C(=O)c2cccc(F)c2)[C@H](CO)N3)cc1 | 29.7%

Row | SMILES | inhibition
22 | C[C@@H](O)C#Cc1ccc([C@@H]2[C@H]3CN(S(=O)(=O)c4ccccc4)CCCCN3[C@H]2CO)cc1 | 26.7%
23 | CO[C@H]1CN(C)C(=O)c2cc(NC(=O)C3CCC3)ccc2OC[C@H](C)N(C)C[C@H]1C | 17%
24 | COc1ccc(NC(=O)N(C)C[C@H]2OCCCC[C@@H](C)Oc3ccc(NC(=O)Nc4ccc5c(c4)OCO5)cc3C(=O)N([C@H](C)CO)C[C@@H]2C)cc1 | 9.34%
25 | C[C@@H]1CN([C@H](C)CO)C(=O)c2cc(NC(=O)Nc3ccc(F)cc3)ccc2O[C@@H](C)CCCCO[C@@H]1CN(C)CC1CCCCC1 | 115% (active)
26 | CO[C@@H]1CN(C)C(=O)c2ccc(NC(=O)Nc3c(C)noc3C)cc2OC[C@H](C)N(CC2CC2)C[C@H]1C | 91.1%
27 | COc1cccc(C#Cc2cnc3c(c2)C(=O)N([C@@H](C)CO)C[C@H](C)[C@@H](CN(C)C(C)=O)O3)c1 | -12.9%
28 | O=C(CN1CCOCC1)N1CCCCN2[C@@H](CO)[C@H](c3ccc(-c4ccccc4)cc3)[C@@H]2C1 | 112% (active)
29 | C[C@@H]1CN([C@@H](C)CO)C(=O)c2cc(NC(=O)Nc3cccc4ccccc34)ccc2O[C@@H]1CN(C)Cc1ccc(-c2ccccc2)cc1 | 84.4%
30 | O=C(Nc1ccc(-c2ccccc2)cc1)[C@H]1[C@H](CO)[C@H]2Cn3c(cccc3=O)[C@H]2N1CC1CC1 | 170% (active)
31 | O=C(Cc1ccccc1)N1CC[C@@H]2[C@H](CO)Nc3ccc(-c4ccccc4)cc3[C@@H]21 | 81.9%
32 | OC[C@H]1[C@@H](c2ccc(C#CC3(O)CCCC3)cc2)[C@H]2CN(Cc3cncnc3)CCCCN21 | 60.8%
33 | COc1ccc(CN(C)C[C@H]2Oc3ccc(NS(=O)(=O)c4ccc(Cl)cc4)cc3CC(=O)N([C@@H](C)CO)C[C@H]2C)cc1 | 96.7% (active)
34 | Cc1ccccc1-c1ccc([C@@H]2[C@H](CO)N3CCCCN(S(=O)(=O)c4ccc(F)cc4)C[C@@H]23)cc1 | 112% (active)
35 | O=C(NCc1ccccc1Cl)[C@H]1[C@H](CO)[C@H]2Cn3c(cccc3=O)[C@H]2N1C(=O)C1CCC1 | 19.3%
36 | C[C@@H]1CN([C@@H](C)CO)C(=O)c2ccccc2-c2ccccc2CO[C@H]1CN(C)C(=O)Nc1ccccc1 | 24.6%
37 | CCCC#Cc1cnc2c(c1)C(=O)N([C@H](C)CO)C[C@H](C)[C@@H](CN(C)S(=O)(=O)c1ccccc1)O2 | 75.2%
38 | COc1ccc(S(=O)(=O)Nc2ccc3c(c2)CC(=O)N([C@@H](C)CO)C[C@H](C)[C@@H](CN(C)Cc2ccc(C(=O)O)cc2)O3)cc1 | -13.7%
39 | Cc1noc(C)c1NC(=O)Nc1ccc2c(c1)C(=O)N([C@H](C)CO)C[C@H](C)[C@@H](CN(C)S(C)(=O)=O)OCCCC[C@H](C)O2 | 11.5%
40 | CCC(=O)N(C)C[C@@H]1Oc2ncc(C#Cc3ccccc3)cc2C(=O)N([C@@H](C)CO)C[C@H]1C | 87.1%
41 | C[C@@H]1CN([C@H](C)CO)S(=O)(=O)c2ccc(C#CC3CCCC3)cc2O[C@@H]1CN(C)C(=O)Cc1ccncc1 | 117% (active)
